Hit rate of the full screen: of about 39,000 compounds, about 3,300 (8.5%) were called active. The sample as a whole holds a higher share of actives than the screen did.
tested on: HepG2; experiment: cytotoxicity call (relative viability < 0.9); conditions: 10 µM

Row | Structure (SMILES) | cytotoxicity call
1 | CC(C)NC(=O)c1cccc2cccc(Sc3ccccc3)c12 | inactive
2 | COc1ccc(C#Cc2ccc3c(c2)[C@]2(C(=O)N3)[C@H](C(=O)N3CCN(c4ncccn4)CC3)[C@H]3C(=O)O[C@H](c4ccccc4)[C@H](c4ccccc4)N3[C@@H]2c2ccccc2OCCO)cc1 | inactive
3 | C[C@H](CO)N1C[C@H](C)[C@H](CN(C)S(=O)(=O)c2cn(C)cn2)Oc2ccc(NC(=O)Cc3cn(C)c4ccccc34)cc2CC1=O | inactive
4 | C[C@H]1CN([C@@H](C)CO)C(=O)c2c(c3ccccc3n2C)-c2ccccc2CO[C@@H]1CN(C)S(C)(=O)=O | inactive
5 | NC[C@@](O)(c1ccc(Cl)cc1)c1ccc(-c2cn[nH]c2)cc1 | active
6 | NC(Cc1cc(I)c(Oc2ccc(O)c(I)c2)c(I)c1)C(=O)[O-].[Na+] [LIOTHYRONINE (L- isomer) SODIUM ] | active
7 | Cc1noc(C)c1NC(=O)Nc1cccc2c1O[C@@H](CN(C)Cc1ccc(-c3ccccc3)cc1)[C@@H](C)CN([C@@H](C)CO)C2=O | inactive
8 | C[C@@H]1CN([C@@H](C)CO)C(=O)c2cc(NC(=O)CCC(F)(F)F)ccc2O[C@@H](C)CCCCO[C@H]1CN(C)S(=O)(=O)c1ccc(F)cc1 | inactive
9 | OCC1OC(OC2C(O)C(CO)OC2(CO)OC2OC(CO)C(O)C(O)C2O)C(O)C(O)C1O (centres undefined) | inactive
10 | C[C@H](CO)N1C[C@H](C)[C@H](CN(C)Cc2ccc(-c3ccccc3)cc2)Oc2ccc(NC(=O)Nc3ccccc3)cc2C1=O | inactive
11 | O=C(O)c1ccc(/C2=C3\C=CC(=N3)/C(c3ccc(C(=O)O)cc3)=c3/cc/c4[n]3[Mn+][n]3c2ccc3/C(c2ccc(C(=O)O)cc2)=C2/C=CC(=N2)\C=4c2ccc(C(=O)O)cc2)cc1 | inactive
12 | COc1ccc(CN(CCN(C)C)c2ncccn2)cc1.Cl | inactive
13 | C/C(=N\N)c1c(C)cc(C)[nH]c1=O | inactive
14 | C[C@@H]1CCCCO[C@@H](CN(C)Cc2ccc(Cl)c(Cl)c2)[C@H](C)CN([C@@H](C)CO)C(=O)c2cc(NC(=O)CCC(F)(F)F)ccc2O1 | inactive
15 | COc1ccc(NC(=O)Nc2ccc3c(c2)C(=O)N([C@@H](C)CO)C[C@@H](C)[C@H](CN(C)S(C)(=O)=O)O3)cc1 | inactive
16 | Cc1ccc(S(=O)(=O)Nc2ccc3c(c2)C(=O)N([C@@H](C)CO)C[C@H](C)[C@@H](CN(C)Cc2ccc(Oc4ccccc4)cc2)O3)cc1 | inactive
17 | C[C@H](CO)N1C[C@H](C)[C@@H](CN(C)C(=O)Nc2ccc(C(F)(F)F)cc2)OCCCC[C@H](C)Oc2ccc(NS(=O)(=O)c3ccc(F)cc3)cc2C1=O | inactive
18 | C[C@H]1CN([C@@H](C)CO)C(=O)c2cc(-c3ccncc3)cnc2O[C@@H]1CN(C)S(=O)(=O)c1ccc(F)cc1 | inactive
19 | COc1ccc(CN(C)C[C@H]2OCCCC[C@@H](C)Oc3ccc(NC(=O)Nc4ccc(F)cc4)cc3C(=O)N([C@@H](C)CO)C[C@H]2C)cc1 | inactive
20 | c1csc(Cn2cccc2)c1 | inactive

Row | Structure (SMILES) | cytotoxicity call
21 | C[C@H]1CCCN(C(=O)N2c3ccccc3Sc3ccccc32)C1 | inactive
22 | C[C@H]1CN([C@@H](C)CO)C(=O)c2cc(NC(=O)CCCN(C)C)ccc2O[C@@H]1CN(C)S(=O)(=O)c1cn(C)cn1 | inactive
23 | C[C@H](CO)N1C[C@H](C)[C@@H](CN(C)Cc2ccc(-c3ccccc3)cc2)Oc2c(NC(=O)C3CCOCC3)cccc2C1=O | inactive
24 | CC(C)NC(=O)Nc1ccc2c(c1)CC(=O)N([C@@H](C)CO)C[C@@H](C)[C@@H](CN(C)Cc1ccc(Oc3ccccc3)cc1)O2 | inactive
25 | C[C@H]1CCCCO[C@@H](CN(C)C(=O)Nc2ccc(C(F)(F)F)cc2)[C@@H](C)CN([C@@H](C)CO)C(=O)c2cc(NS(=O)(=O)c3ccc(F)cc3)ccc2O1 | inactive
26 | OCc1ccc(O[C@@H]2O[C@H](CO)[C@@H](O)[C@H](O)[C@H]2O)cc1 | inactive
27 | C[C@H](CO)N1C[C@H](C)[C@H](CN(C)S(=O)(=O)c2ccc(F)cc2)Oc2ccc(NC(=O)c3ccncc3)cc2C1=O | inactive
28 | C[C@H]1CN([C@@H](C)CO)C(=O)Cc2cc(NS(=O)(=O)c3ccccc3)ccc2O[C@H]1CN(C)Cc1ccc(-c2ccccc2)cc1 | active
29 | CC(=O)O[C@H]1CC(C)(C)C[C@H]2[C@]13CO[C@@]21CC[C@@H]2[C@@]4(C)CC[C@H](O[C@@H]5O[C@H](C(=O)O)[C@@H](O)[C@H](O[C@@H]6O[C@H](CO)[C@H](O)[C@H](O)[C@H]6O[C@@H]6O[C@@H](C)[C@H](O)[C@@H](O)[C@H]6O)[C@H]5O[C@@H]5O[C@H](CO)[C@@H](O)[C@H](O)[C@H]5O)C(C)(C)[C@@H]4CC[C@@]2(C)[C@]1(C)C[C@H]3O | active
30 | COc1cc(CN2CCC(C(=O)N[C@@H](c3ccc(F)cc3)c3ccc4ccccc4n3)CC2)cc(OC)c1 | active
31 | C[C@@H]1CCCCO[C@@H](CN(C)S(=O)(=O)c2cn(C)cn2)[C@@H](C)CN([C@H](C)CO)C(=O)c2cc(NC(=O)c3ccncc3)ccc2O1 | inactive
32 | C[C@@H]1CN([C@@H](C)CO)C(=O)Cc2cc(NC(=O)Nc3cccc4ccccc34)ccc2O[C@@H]1CN(C)Cc1ccc(C(F)(F)F)cc1 | active
33 | CN1C(=O)c2cc(NC(=O)C3CCC3)ccc2OC[C@H]2O[C@H](CC(=O)NCCc3ccncc3)CC[C@@H]21 | inactive
34 | C[C@@H]1CN([C@@H](C)CO)C(=O)c2cccc(NC(=O)Nc3ccccc3)c2O[C@H]1CN(C)Cc1ccc(C(=O)Nc2ccccc2N)cc1 | inactive
35 | CN1CCc2cccc3c2C1Cc1ccc(O)c(O)c1-3.Cl (centres undefined) | active
36 | C[C@@H]1CN([C@@H](C)CO)S(=O)(=O)c2ccc(-c3ccccc3F)cc2O[C@H]1CN(C)S(C)(=O)=O | inactive
37 | C[C@H](CO)N1C[C@H](C)[C@@H](CN(C)S(=O)(=O)c2cn(C)cn2)Oc2c(NS(=O)(=O)c3ccc(Cl)cc3)cccc2C1=O | inactive
38 | CN(C)CC#Cc1ccc([C@@H]2[C@H](CO)N3CCCCN(C(=O)CN(C)C)C[C@@H]23)cc1 | inactive
39 | Nc1ncnc2c1ncn2CCN1CCOCC1 | inactive
40 | CC(=O)NCCCC[C@@H]1NC(=O)[C@H]2C[C@@H](C(=O)NCCCCCCN(C)C)[C@@H](c3ccc(O)cc3)N2C1=O | inactive

Row | Structure (SMILES) | cytotoxicity call
41 | COC1CC(OC2C(C)=CCC3CC(CC4(CCC(C)C(C5CCCCC5)O4)O3)OC(=O)C3C=C(C)C(=NO)C4OCC(=CC=CC2C)C34O)OC(C)C1O (centres undefined) | active
42 | C[C@@H]1CN([C@@H](C)CO)C(=O)c2cc(NC(=O)Nc3ccccc3)ccc2O[C@@H]1CN(C)Cc1ccc(Oc2ccccc2)cc1 | active
43 | Cc1ccc(S(=O)(=O)N(C)C[C@H]2Oc3ccc(NC(=O)CCCN(C)C)cc3C(=O)N([C@@H](C)CO)C[C@@H]2C)cc1 | inactive
44 | C[C@@H]1CCCCO[C@@H](CN(C)CC2CC2)[C@H](C)CN([C@H](C)CO)C(=O)c2cc(NC(=O)Nc3cccc4ccccc34)ccc2O1 | inactive
45 | C[C@H](CO)N1C[C@H](C)[C@H](CN(C)C(=O)Nc2ccc(F)cc2)OCCCC[C@H](C)Oc2ccc(NC(=O)C3CCCC3)cc2C1=O | inactive
46 | COc1ccccc1CNC(=O)C[C@H]1C[C@@H]2c3cc(NC(=O)Nc4ccc(C(F)(F)F)cc4)ccc3O[C@@H]2[C@@H](CO)O1 | inactive
47 | C[C@H](CO)N1C[C@H](C)[C@H](CN(C)S(C)(=O)=O)Oc2ccc(NC(=O)c3ccncc3)cc2CC1=O | inactive
48 | Cc1cc2nc3ccc(N(C)C)cc3[s+]c2cc1N.[Cl-] | active
49 | COc1ccc(S(=O)(=O)Nc2ccc3c(c2)C(=O)N([C@H](C)CO)C[C@H](C)[C@H](CN(C)Cc2ccc(Oc4ccccc4)cc2)O3)cc1 | inactive
50 | CCOC(=O)CN1C(=O)c2ccccc2C1=O | inactive
51 | CC(C)NC(=O)Nc1ccc2c(c1)CC(=O)N([C@H](C)CO)C[C@@H](C)[C@@H](CN(C)Cc1ccc(Oc3ccccc3)cc1)O2 | active
52 | C[C@@H](N)CCc1ccc(Br)cc1 | inactive
53 | Cc1ccc(S(=O)(=O)N(C)C[C@@H]2Oc3ccc(NC(=O)NC(C)C)cc3C(=O)N([C@H](C)CO)C[C@@H]2C)cc1 | inactive
54 | Cc1noc(C)c1NC(=O)Nc1ccc2c(c1)C(=O)N([C@H](C)CO)C[C@H](C)[C@H](CN(C)C(=O)Cc1ccccc1)OCCCC[C@H](C)O2 | inactive
55 | Cc1noc(C)c1NC(=O)Nc1ccc2c(c1)C(=O)N([C@H](C)CO)C[C@H](C)[C@@H](CN(C)S(=O)(=O)c1ccccc1)OCCCC[C@@H](C)O2 | inactive
56 | COC(=O)[C@]12CCC(C)(C)C[C@H]1[C@H]1C(=O)C=C3[C@@]4(C)C=C(C#N)C(=O)C(C)(C)[C@@H]4CC[C@@]3(C)[C@]1(C)CC2 | active
57 | CNC(=O)C[C@H]1C[C@@H]2CN(S(=O)(=O)c3cccnc3)C[C@@H]2O1 | inactive
58 | C[C@@H]1CN([C@@H](C)CO)C(=O)Cc2cc(NS(=O)(=O)c3ccccc3)ccc2O[C@@H]1CN(C)S(=O)(=O)c1cn(C)cn1 | inactive
59 | C[C@@H]1CCCCO[C@@H](CN(C)Cc2ccc(Cl)c(Cl)c2)[C@@H](C)CN([C@@H](C)CO)C(=O)c2cc(NS(=O)(=O)c3ccccc3)ccc2O1 | inactive

Source: the antibiotic and cytotoxicity screens of Wong et al. (2023)
